According to PubChem BioAssay AID1159580 (chemical genetic matrix, 2015):
Hit rate of the full screen: of about 5,500 compounds, about 2,000 (36%) were called active. Another 18% or so got no clear call; they are omitted. Rule as the data show it: active = normalized growth mostly below about 0.91 (no sharp cut-off); inconclusive = no clear call, values can overlap the other calls; inactive = mostly above about 0.92. The list shows a part of the results.

Assay: chemical genetic growth profiling, strain panel (AID 1159580);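 also: tested at 20 µM; growth read once vehicle control cultures reached saturation at 30 °C; 1 = growth at the plate median or of vehicle wells; lower values mean less growth of the strain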
Settings: growth OD

Measured: normalized growth

CCNc1nc(Cl)nc(NC(C)C)n1
inactive: S. cerevisiae deletion strains, locus YJR075W, strain HOC1, hits give low values 1.02 | S. cerevisiae deletion strains, locus YKL009W, strain mrt4, hits give low values 1.03 | S. cerevisiae deletion strains, locus YKL068W, hits give low values 1.02 | S. cerevisiae deletion strains, locus YKL085W, strain MDH1 (second series), hits give low values 1.02 | S. cerevisiae deletion strains, locus YKL085W, strain MDH1, hits give low values 1.02 | S. cerevisiae deletion strains, locus YKL160W, strain elf1, hits give low values 1 | S. cerevisiae deletion strains, locus YKL190W, strain CNB1, hits give low values 1.03 | S. cerevisiae deletion strains, locus YKR001C, strain vps1, hits give low values 1.03 | S. cerevisiae deletion strains, locus YKR026C, strain gcn3, hits give low values 0.991 | S. cerevisiae deletion strains, locus YKR091W, strain srl3, hits give low values 1.01 | S. cerevisiae deletion strains, locus YLL001W, strain dnm1, hits give low values 0.998 | S. cerevisiae deletion strains, locus YLL026W, hits give low values 1 | S. cerevisiae deletion strains, locus YLL041C, strain sdh2, hits give low values 1 | S. cerevisiae deletion strains, locus YLR027C, strain aat2, hits give low values 0.996 | S. cerevisiae deletion strains, locus YLR039C, strain RIC1, hits give low values 1.02 | S. cerevisiae deletion strains, locus YLR058C, strain SHM2, hits give low values 1.02 | S. cerevisiae deletion strains, locus YLR102C, strain apc9, hits give low values 1.02 | S. cerevisiae deletion strains, locus YLR113W, strain HOG1, hits give low values 0.993 | S. cerevisiae deletion strains, locus YLR221C, strain rsa3, hits give low values 1.01 | S. cerevisiae deletion strains, locus YLR258W, strain gsy2, hits give low values 1.01 | S. cerevisiae deletion strains, locus YLR262C, strain YPT6 (second series), hits give low values 1.01 | S. cerevisiae deletion strains, locus YLR262C, strain YPT6, hits give low values 1.04 | S. cerevisiae deletion strains, locus YLR268W, strain sec22, hits give low values 1.01 | S. cerevisiae deletion strains, locus YLR320W, strain mms22, hits give low values 1.01 | S. cerevisiae deletion strains, locus YLR330W, strain CHS5, hits give low values 1.02 | S. cerevisiae deletion strains, locus YLR342W, strain FKS1 (second series), hits give low values 1.01 | S. cerevisiae deletion strains, locus YLR342W, strain FKS1, hits give low values 1 | S. cerevisiae deletion strains, locus YLR357W, strain rsc2, hits give low values 0.991 | S. cerevisiae deletion strains, locus YLR370C, strain arc18, hits give low values 0.984 | S. cerevisiae deletion strains, locus YLR371W, strain rom2, hits give low values 1.02 | S. cerevisiae deletion strains, locus YLR384C, strain iki3, hits give low values 1.01 | S. cerevisiae deletion strains, locus YLR418C, strain cdc73, hits give low values 1.04 | S. cerevisiae deletion strains, locus YML016C, strain PPZ1, hits give low values 1.01 | S. cerevisiae deletion strains, locus YML032C, strain rad52, hits give low values 1.03 | S. cerevisiae deletion strains, locus YML120C, strain ndi1, hits give low values 1.02 | S. cerevisiae deletion strains, locus YML124C, strain tub3, hits give low values 1.02 | S. cerevisiae deletion strains, locus YMR058W, strain fet3, hits give low values 1.01 | S. cerevisiae deletion strains, locus YMR078C, strain ctf18, hits give low values 1.01 | S. cerevisiae deletion strains, locus YMR125W, strain sto1, hits give low values 0.977 | S. cerevisiae deletion strains, locus YMR129W, hits give low values 1 | S. cerevisiae deletion strains, locus YMR205C, strain PFK2, hits give low values 1.01 | S. cerevisiae deletion strains, locus YMR223W, strain ubp8, hits give low values 1.02 | S. cerevisiae deletion strains, locus YMR231W, strain pep5, hits give low values 0.996 | S. cerevisiae deletion strains, locus YMR263W, strain SAP30, hits give low values 1.03 | S. cerevisiae deletion strains, locus YMR307W, strain GAS1, hits give low values 1.09 | S. cerevisiae deletion strains, locus YNL067W, strain RPL9B, hits give low values 1.02 | S. cerevisiae deletion strains, locus YNL071W, strain lat1, hits give low values 1.01 | S. cerevisiae deletion strains, locus YNL128W, strain TEP1, hits give low values 1.02 | S. cerevisiae deletion strains, locus YNL153C, strain GIM3, hits give low values 1.01 | S. cerevisiae deletion strains, locus YNL183C, strain NPR1, hits give low values 0.97 | S. cerevisiae deletion strains, locus YNL209W, strain ssb2, hits give low values 1.01 | S. cerevisiae deletion strains, locus YNL233W, strain BNI4, hits give low values 0.98 | S. cerevisiae deletion strains, locus YNL248C, strain rpa49, hits give low values 0.994 | S. cerevisiae deletion strains, locus YNL250W, strain rad50, hits give low values 1.01 | S. cerevisiae deletion strains, locus YNL271C, strain bni1, hits give low values 1.02 | S. cerevisiae deletion strains, locus YNL298W, strain CLA4, hits give low values 1.02 | S. cerevisiae deletion strains, locus YNL307C, strain MCK1, hits give low values 1.02 | S. cerevisiae deletion strains, locus YNL322C, strain KRE1 (second series), hits give low values 1 | S. cerevisiae deletion strains, locus YNL322C, strain KRE1, hits give low values 1.02 | S. cerevisiae deletion strains, locus YNR049C, strain mso1, hits give low values 1 | S. cerevisiae deletion strains, locus YNR052C, strain pop2, hits give low values 1.04 | S. cerevisiae deletion strains, locus YOL006C, strain TOP1, hits give low values 1.04 | S. cerevisiae deletion strains, locus YOL012C, strain htz1 1.05 | S. cerevisiae deletion strains, locus YOL147C, strain pex11, hits give low values 1.01 | S. cerevisiae deletion strains, locus YOR001W, strain rrp6, hits give low values 0.998 | S. cerevisiae deletion strains, locus YOR061W, strain CKA2, hits give low values 1.02 | S. cerevisiae deletion strains, locus YOR069W, strain VPS5, hits give low values 1.01 | S. cerevisiae deletion strains, locus YOR070C, strain gyp1, hits give low values 1.01 | S. cerevisiae deletion strains, locus YOR080W, strain dia2, hits give low values 0.995 | S. cerevisiae deletion strains, locus YOR083W, strain WHI5, hits give low values 1 | S. cerevisiae deletion strains, locus YOR106W, strain vam3, hits give low values 1.04 | S. cerevisiae deletion strains, locus YOR136W, strain idh2, hits give low values 1.02 | S. cerevisiae deletion strains, locus YOR144C, strain elg1, hits give low values 1.02 | S. cerevisiae deletion strains, locus YOR184W, strain ser1, hits give low values 1.03 | S. cerevisiae deletion strains, locus YOR231W, strain MKK1, hits give low values 0.997 | S. cerevisiae deletion strains, locus YOR265W, strain rbl2, hits give low values 1 | S. cerevisiae deletion strains, locus YOR270C, strain vph1, hits give low values 0.975 | S. cerevisiae deletion strains, locus YOR290C, strain snf2, hits give low values 1.01 | S. cerevisiae deletion strains, locus YOR316C, strain cot1, hits give low values 1.03 | S. cerevisiae deletion strains, locus YPL051W, strain arl3, hits give low values 0.98 | S. cerevisiae deletion strains, locus YPL055C, strain LGE1, hits give low values 1.03 | S. cerevisiae deletion strains, locus YPL078C, strain atp4, hits give low values 0.977 | S. cerevisiae deletion strains, locus YPL106C, strain sse1, hits give low values 1.03 | S. cerevisiae deletion strains, locus YPL240C, strain hsp82, hits give low values 1.01 | S. cerevisiae deletion strains, locus YPL241C, strain CIN2, hits give low values 1.03 | S. cerevisiae deletion strains, locus YPL256C, strain CLN2, hits give low values 0.996 | S. cerevisiae deletion strains, locus YPR119W, strain clb2, hits give low values 1.01 | S. cerevisiae deletion strains, locus YPR141C, strain kar3, hits give low values 1.03 | S. cerevisiae deletion strains, locus YPR163C, strain tif3, hits give low values 1.03 | S. cerevisiae deletion strains, locus YPR167C, strain met16, hits give low values 1.02 | S. cerevisiae deletion strains, strain wtn01, hits give low values 1.02 | S. cerevisiae strains, strain wild type, hits give low values 1.02
